Assay results: PubChem BioAssay (EPA / NIEHS)
The source made the active and inactive calls. How the source made its calls: active means hit-call score of the fitted dose curve at least 0.9, where 1 is the maximum; inactive means score below 0.9.

Biological target: Hypoxia-inducible factor 1-alpha (Homo sapiens) (UniProt Q16665)
Assay: ATG_HIF1a_CIS: Attagene CIS-FACTORIAL HepG2 Assay for human Hypoxia Inducible Factor 1 (HIF1A) (AID 2282951)
Settings: HepG2 Attagene cis-factorial HIF1a reporter transcription; actives raise or lower the signal
How it was run: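 After 24 h chemical exposure of reporter-transfected HepG2 cells, reporter cDNA was PCR-amplified, labelled by 6-FAM primer extension (2 min 95 C, 20 s 68 C, 10 min 72 C), HpaI-cut (2 h, 37 C) and analysed by CE.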

Sequence of Hypoxia-inducible factor 1-alpha (Homo sapiens) (Q16665 whole entry, looked up): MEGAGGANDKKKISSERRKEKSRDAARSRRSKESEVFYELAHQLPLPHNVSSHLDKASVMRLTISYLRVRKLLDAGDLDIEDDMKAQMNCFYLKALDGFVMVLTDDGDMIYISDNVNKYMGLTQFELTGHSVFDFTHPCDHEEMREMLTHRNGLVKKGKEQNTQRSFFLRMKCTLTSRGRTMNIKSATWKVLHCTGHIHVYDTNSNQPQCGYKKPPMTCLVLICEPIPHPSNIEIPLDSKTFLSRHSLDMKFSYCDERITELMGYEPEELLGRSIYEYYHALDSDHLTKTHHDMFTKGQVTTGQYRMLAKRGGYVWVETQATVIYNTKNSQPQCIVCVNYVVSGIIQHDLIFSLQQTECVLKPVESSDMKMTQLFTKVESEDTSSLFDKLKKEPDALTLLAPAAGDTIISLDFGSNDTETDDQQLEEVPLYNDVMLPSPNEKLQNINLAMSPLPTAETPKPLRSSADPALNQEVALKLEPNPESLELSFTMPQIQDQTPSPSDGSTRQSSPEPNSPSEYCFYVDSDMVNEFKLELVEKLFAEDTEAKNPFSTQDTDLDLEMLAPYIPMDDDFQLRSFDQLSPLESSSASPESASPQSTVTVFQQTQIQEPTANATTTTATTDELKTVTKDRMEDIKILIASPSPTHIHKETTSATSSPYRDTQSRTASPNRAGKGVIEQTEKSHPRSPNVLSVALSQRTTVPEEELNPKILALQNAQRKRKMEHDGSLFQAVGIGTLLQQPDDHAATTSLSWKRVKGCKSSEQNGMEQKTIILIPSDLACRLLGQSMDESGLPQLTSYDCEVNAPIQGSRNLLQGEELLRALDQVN

outcome, inactive:
O=C1CCCCCCCCCCC(=O)OCCO1
CCCCCCCCCCCCCCCCCC#N
CC(=O)Nc1ccc2c(c1)Cc1cc(NC(C)=O)ccc1-2
CCCCCCCCCCCCCOP(=O)(O)O
CC(C)(C)C1CCCCC1=O (centres undefined)
SCCc1cnccn1
COc1ccc(NC(C)=O)cc1N
CCC(CO)CO
COc1c2ccoc2cc2oc(=O)ccc12
O=C(Nc1ccccc1)c1ccccc1O
C=C[Si](OC(C)=O)(OC(C)=O)OC(C)=O
Cc1ccc2c(c1)C(=O)c1ccccc1C2=O
CCCCCCCOC(=O)CCC
CC(C)(C)c1ccc(N)cc1
CC(=O)Nc1nnc(S(N)(=O)=O)s1
[Cl][Bi]([Cl])([c]1ccccc1)([c]1ccccc1)[c]1ccccc1
CCCCC(CC)COC(=O)c1ccccc1O (centres undefined)
CCC(CC)C(=O)O
CCCCC(CC)COCC1CO1 (centres undefined)
CCC(C)OC(=O)c1ccc(O)cc1 (centres undefined)
O=C(O)CCCCCCCCCC(=O)O
COc1ccc(C(Cl)=C(c2ccc(OC)cc2)c2ccc(OC)cc2)cc1
C=CC(=O)OCCC(=O)O
C=C(C)c1cccc(C(C)(C)N=C=O)c1
